# From PubChem BioAssay
# Active and inactive are the calls of the source.
# Key:
# Albumin (Bos taurus) = Albumin (Bos taurus) (UniProt P02769); assay: bovine serum albumin binders on microarray, profiling panel, artefact control for SMM control protein annotation, biochemical, small-molecule microarray, Alexa647 label, 635/667 nm fluorescence (AID 1118); conditions: BSA-A647 binding, fluorescence 635 nm, higher = more signal;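 further: score merges 667 nm emission intensity and signal-to-noise per printed compound spot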
# Chain of Albumin (Bos taurus) (P02769 whole entry, looked up): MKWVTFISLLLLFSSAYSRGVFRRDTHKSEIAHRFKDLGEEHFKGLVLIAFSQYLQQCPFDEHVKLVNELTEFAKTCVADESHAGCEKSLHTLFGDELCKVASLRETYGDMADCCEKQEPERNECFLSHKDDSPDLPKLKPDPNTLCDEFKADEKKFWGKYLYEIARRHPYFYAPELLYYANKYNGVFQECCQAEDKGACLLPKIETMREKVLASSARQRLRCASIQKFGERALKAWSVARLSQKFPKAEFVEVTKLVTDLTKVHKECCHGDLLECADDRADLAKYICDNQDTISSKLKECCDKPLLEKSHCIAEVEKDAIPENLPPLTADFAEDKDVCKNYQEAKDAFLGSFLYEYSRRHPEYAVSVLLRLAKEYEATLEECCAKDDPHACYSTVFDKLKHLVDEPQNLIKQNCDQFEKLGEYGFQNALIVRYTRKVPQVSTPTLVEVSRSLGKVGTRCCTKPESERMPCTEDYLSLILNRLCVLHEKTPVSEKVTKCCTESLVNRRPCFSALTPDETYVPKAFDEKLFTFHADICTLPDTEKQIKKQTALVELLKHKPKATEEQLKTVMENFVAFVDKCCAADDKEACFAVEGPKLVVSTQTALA
# [1] = small-molecule microarray binders of probe aXIP, primary screen, biochemical, NeuroSMM set, 635/667 nm fluorescence (AID 1119); conditions: higher = more signal, called active from +8 up or from −8 down;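 further: probe is the protein aXip251-270 applied at 1 µg/mL to compound-printed slides; binding of probe to printed compounds measured as 667 nm fluorescence plus signal to noise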
# [2] = small-molecule binders of probe aNOTCH3, primary screen, biochemical, small-molecule microarray, 635/667 nm fluorescence (AID 1120); conditions: higher = more signal;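 further: probe is a biotin-tagged antibody raised against NOTCH3 rather than NOTCH3 protein; score merges spot fluorescence near 667 nm with spot signal to noise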
# [3] = small-molecule binders of probe aNOTCH2, primary screen, biochemical, small-molecule microarray, 635/667 nm fluorescence (AID 1121); conditions: higher = more signal;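 further: score merges feature fluorescence read at 667 nm with its signal to noise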
# [4] = biological target: Carbonic anhydrase 2 (Homo sapiens) (UniProt P00918); assay: CAII small-molecule binders, profiling panel, biochemical, small-molecule microarray, Alexa647-labelled CAII (AID 1122); conditions: CAII-A647 binding fluorescence, higher = more signal
# [5] = COS7 lysate on small-molecule microarray, probe aHis, 635 nm (AID 1123); conditions: COS7 cell lysate, fluorescence, higher = more signal;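 further: z-score combines 667nm fluorescence intensity with signal-to-noise per printed compound spot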
# [6] = compound binding in COS7 lysate, probe aLAP1, primary screen, cell lysate, small-molecule microarray (AID 1124); conditions: probe aLAP1, fluorescence, higher = more signal;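 further: lysate comes from COS7 cells expressing LAP1 and is applied at 0.3 µg/mL; score merges spot fluorescence near 667 nm with signal-to-noise over triplicate slides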
# Sam68 (KHDRBS1) = assay: Sam68 small-molecule binders, primary screen, biochemical, small-molecule microarray, 635 nm fluorescence (AID 1125); conditions: small-molecule microarray binding, higher = more signal;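 further: score merges 667 nm channel intensity with signal to noise over triplicate slides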
# [7] = test system: Chordin-like protein 2 (CHRDL2); assay: CHRDL2 small-molecule binders, primary screen, biochemical, small-molecule microarray, 635 nm fluorescence (AID 1126); conditions: small-molecule microarray binding, fluorescence 635 nm; higher = more signal;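 further: printed compound slides probed with Chrdl2 protein at 4 µg/mL for 1 h at 4 C; score merges 667 nm emission intensity with signal to noise over three replicate slides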
# [8] = biological target: Concanavalin-A (Canavalia ensiformis) (UniProt P02866); assay: ConA small-molecule binders, primary screen, artefact control for SMM control protein annotation, biochemical, small-molecule microarray, Alexa647 label, 635 nm (AID 1127); conditions: ConA-A647 binding fluorescence, higher = more signal;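 further: z combines 667 nm emission intensity with signal-to-noise across three replicate slides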
# Chain of Concanavalin-A (Canavalia ensiformis) (P02866 whole entry, looked up): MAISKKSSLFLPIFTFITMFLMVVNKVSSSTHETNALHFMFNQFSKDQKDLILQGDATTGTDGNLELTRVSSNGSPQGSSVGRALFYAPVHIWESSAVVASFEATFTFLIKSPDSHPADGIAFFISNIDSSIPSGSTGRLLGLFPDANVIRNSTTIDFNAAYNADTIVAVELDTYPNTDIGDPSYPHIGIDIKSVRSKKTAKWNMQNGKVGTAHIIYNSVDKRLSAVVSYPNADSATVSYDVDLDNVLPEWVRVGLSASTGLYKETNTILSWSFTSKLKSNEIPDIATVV
# [9] = anti-His antibody binders, primary screen, artefact control for SMM control protein annotation, biochemical, small-molecule microarray, 635 nm fluorescence (AID 1128); conditions: anti-His Alexa647 antibody binding, higher = more signal;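 further: score merges feature fluorescence with signal-to-noise for each printed compound spot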
# [10] = test system: Human papillomavirus type 1a E7 protein (residues 1-88); assay: HPV1a E7 small-molecule binders, primary screen, biochemical, small-molecule microarray, residues 1-88, 635 nm (AID 1129); conditions: small-molecule microarray binding, fluorescence 635 nm; higher = more signal
# [11] = biological target: Focal adhesion kinase 1 (Homo sapiens) (UniProt Q05397); assay: small-molecule microarray binders of FAK, primary screen, biochemical, 635/667 nm fluorescence, BSA, DTT (AID 1130); conditions: PTK2 binding, 635 nm fluorescence, higher = more signal;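 further: composite of spot emission at 667 nm and signal to noise over triplicate slides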
# Chain of Focal adhesion kinase 1 (Homo sapiens) (Q05397 whole entry, looked up): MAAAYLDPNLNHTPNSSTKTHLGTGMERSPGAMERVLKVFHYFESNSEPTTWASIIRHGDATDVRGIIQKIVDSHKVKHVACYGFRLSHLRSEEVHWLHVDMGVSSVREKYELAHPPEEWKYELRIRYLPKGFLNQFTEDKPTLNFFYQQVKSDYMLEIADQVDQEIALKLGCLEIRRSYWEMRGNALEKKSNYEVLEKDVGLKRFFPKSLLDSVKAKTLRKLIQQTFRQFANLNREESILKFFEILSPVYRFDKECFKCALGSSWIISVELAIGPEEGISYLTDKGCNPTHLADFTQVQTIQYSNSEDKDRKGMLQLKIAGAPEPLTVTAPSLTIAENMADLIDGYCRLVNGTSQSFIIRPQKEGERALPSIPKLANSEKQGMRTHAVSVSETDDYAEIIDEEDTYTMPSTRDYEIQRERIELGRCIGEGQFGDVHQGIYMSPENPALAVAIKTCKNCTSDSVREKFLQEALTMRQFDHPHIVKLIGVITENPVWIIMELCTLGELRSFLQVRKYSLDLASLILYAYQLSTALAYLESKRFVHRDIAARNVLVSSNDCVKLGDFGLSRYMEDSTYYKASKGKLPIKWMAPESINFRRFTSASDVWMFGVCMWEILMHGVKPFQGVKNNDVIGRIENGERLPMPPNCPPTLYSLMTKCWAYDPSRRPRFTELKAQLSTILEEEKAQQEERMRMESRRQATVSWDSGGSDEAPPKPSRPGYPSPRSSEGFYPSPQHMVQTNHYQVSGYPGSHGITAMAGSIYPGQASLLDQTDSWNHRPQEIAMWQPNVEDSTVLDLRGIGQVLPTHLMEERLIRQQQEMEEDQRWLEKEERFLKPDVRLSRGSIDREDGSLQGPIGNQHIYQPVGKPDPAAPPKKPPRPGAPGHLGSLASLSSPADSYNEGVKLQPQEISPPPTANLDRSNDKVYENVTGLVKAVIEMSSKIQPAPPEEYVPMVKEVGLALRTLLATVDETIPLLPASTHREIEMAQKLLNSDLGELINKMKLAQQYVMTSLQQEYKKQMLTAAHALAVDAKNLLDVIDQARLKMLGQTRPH
# [12] = test system: Fibrinogen (Alexa647-labelled); assay: fibrinogen binders on compound microarrays, profiling panel, artefact control for SMM control-protein annotation, biochemical, small-molecule microarray, 635/667 nm fluorescence (AID 1131); conditions: fibrinogen-A647 binding fluorescence, higher = more signal;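 further: z-score merges 667 nm fluorescence with per-spot signal-to-noise over triplicate slides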
# [13] = biological target: Follistatin (Homo sapiens) (UniProt P19883); assay: follistatin binders on small-molecule microarrays, primary screen, biochemical, small-molecule microarray, 635/667 nm fluorescence (AID 1132); conditions: FST binding, 635 nm fluorescence, higher = more signal
# Chain of Follistatin (Homo sapiens) (P19883 whole entry, looked up): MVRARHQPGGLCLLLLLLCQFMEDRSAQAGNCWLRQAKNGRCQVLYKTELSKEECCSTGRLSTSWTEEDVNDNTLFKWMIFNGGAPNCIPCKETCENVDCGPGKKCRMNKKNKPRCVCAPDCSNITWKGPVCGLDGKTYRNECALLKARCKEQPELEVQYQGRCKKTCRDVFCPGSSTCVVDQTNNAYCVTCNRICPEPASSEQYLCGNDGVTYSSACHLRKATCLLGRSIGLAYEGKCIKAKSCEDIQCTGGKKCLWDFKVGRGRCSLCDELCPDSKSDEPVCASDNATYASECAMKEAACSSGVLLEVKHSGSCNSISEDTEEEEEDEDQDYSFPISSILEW
# [14] = biological target: Fibroblast growth factor 2 (Homo sapiens) (UniProt P09038); assay: FGF2 binders on small-molecule microarrays, primary screen, biochemical, small-molecule microarray, 635/667 nm fluorescence (AID 1133); conditions: small-molecule microarray binding, FGF2, fluorescence 635/667; higher = more signal
# Chain of Fibroblast growth factor 2 (Homo sapiens) (P09038 whole entry, looked up): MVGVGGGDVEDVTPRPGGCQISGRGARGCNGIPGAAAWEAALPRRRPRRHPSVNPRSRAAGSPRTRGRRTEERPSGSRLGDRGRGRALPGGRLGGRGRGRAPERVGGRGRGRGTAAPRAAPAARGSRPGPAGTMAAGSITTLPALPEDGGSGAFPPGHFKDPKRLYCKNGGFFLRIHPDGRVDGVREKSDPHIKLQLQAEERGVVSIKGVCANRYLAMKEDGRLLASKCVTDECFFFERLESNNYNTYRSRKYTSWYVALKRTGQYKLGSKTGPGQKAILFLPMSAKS
# [15] = mitochondrial membrane potential change in A549 cells, profiling panel, cell-based, JC-1 fluorescence, basal, 24 h, 100 nL (AID 1138); conditions: higher = more signal;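 further: A549 lung adenocarcinoma cells under basal conditions with no added stimulus; test concentration not given here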
# Lefty1 = Lefty1 binders on small-molecule microarrays, primary screen, biochemical, small-molecule microarray, 635/667 nm fluorescence (AID 1139); conditions: small-molecule microarray binding, fluorescence 635/667; higher = more signal
# [16] = test system: wheat germ agglutinin (Triticum aestivum), Alexa647-labelled; assay: wheat germ agglutinin binders on compound microarrays, profiling panel, artefact control for SMM control-protein annotation, biochemical, small-molecule microarray, 635/667 nm fluorescence (AID 1140); conditions: WGA-A647 binding, 635 nm fluorescence, higher = more signal;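 further: score merges 667 nm feature emission with signal to noise over triplicate slides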
# [17] = biological target: Luciferin 4-monooxygenase (Photinus pyralis) (UniProt P08659); assay: firefly luciferase enzyme inhibitors, primary screen, biochemical, luminescence, purified enzyme, 2006 set (AID 1141); conditions: SteadyGlo luminescence, 30 min, higher = more signal, called active from +8 up or from −8 down;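 further: cell-free assay with purified firefly luciferase at 100 ng per well in PBS; test concentration not given here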
# Chain of Luciferin 4-monooxygenase (Photinus pyralis) (P08659 whole entry, looked up): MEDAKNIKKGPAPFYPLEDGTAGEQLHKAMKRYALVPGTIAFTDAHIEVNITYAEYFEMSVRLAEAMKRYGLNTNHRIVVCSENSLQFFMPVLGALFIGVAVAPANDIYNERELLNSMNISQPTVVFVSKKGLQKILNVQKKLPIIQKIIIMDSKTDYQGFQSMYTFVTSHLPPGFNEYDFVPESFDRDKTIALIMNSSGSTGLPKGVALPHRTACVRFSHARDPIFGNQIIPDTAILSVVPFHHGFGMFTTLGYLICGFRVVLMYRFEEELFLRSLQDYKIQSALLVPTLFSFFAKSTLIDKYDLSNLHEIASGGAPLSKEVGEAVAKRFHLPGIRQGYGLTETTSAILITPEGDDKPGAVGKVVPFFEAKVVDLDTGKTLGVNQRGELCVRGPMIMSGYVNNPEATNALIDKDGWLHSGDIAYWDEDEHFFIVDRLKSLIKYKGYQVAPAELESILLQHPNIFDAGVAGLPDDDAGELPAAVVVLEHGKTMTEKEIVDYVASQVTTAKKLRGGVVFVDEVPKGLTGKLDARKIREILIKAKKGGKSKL
SMILES,composite z-score (Albumin (Bos taurus)),composite Z-score [1],composite z-score [2],composite z-score [3],composite z-score [4],composite z-score [5],composite z-score [6],composite z-score (Sam68 (KHDRBS1)),composite z-score [7],composite z-score [8],composite z-score [9],composite z-score [10],composite z-score [11],composite z-score [12],composite z-score [13],composite z-score [14],z-score [15],composite z-score (Lefty1),composite z-score [16],z-score [17]
Cc1ccc([C@H]2[C@H](C(=O)O)[C@H](Sc3ccccc3)[C@@H](C(C)C)N2S(=O)(=O)c2ccc(C)cc2)cc1,0.907,0.497 (inactive),0.249,0.0303,0.66,2.25,0.722,1.31,-0.299,1.09,0.229,1.19,0.344,0.996,0.744,-0.228,-1.31,0.127,0.798,0.426 (inactive)
O=C1N(CCS(=O)(=O)c2ccccc2)Cc2ccccc2C[C@]12N=C(c1ccc(OCCCO)cc1)O[C@@H]2c1ccccc1,-0.591,0.339 (inactive),0.567,0.189,0.396,3.41,1.17,1.13,1.17,1.12,2.51,1.08,0.342,0.356,1.5,1.91,0.685,0.557,1.13,-1 (inactive)
CCCN1C(=O)[C@]2(COC(c3ccc(OCCCO)cc3)=N2)Cc2ccccc21,0.0531,0.305 (inactive),-0.0026,-0.0009,0.64,1.93,-0.218,1.11,-0.125,1.13,2.63,1.23,0.473,0.551,1.35,1.26,0.306,-0.222,0.974,-1.66 (inactive)
O=c1cccc(CCc2ccccc2)o1,-0.284,0.338 (inactive),-0.301,-0.0986,0.731,0.89,-0.397,0.854,0.146,0.283,1.24,0.741,0.675,-0.229,0.641,0.257,0.426,0.593,0.211,0.0302 (inactive)
COc1c(C)cc(-c2cc3c(c(-c4ccc(Oc5ccccc5)cc4)n2)[Si](C(C)C)(C(C)C)OC3)cc1C,-0.237,-0.591 (inactive),0.0208,0.0016,-0.229,-0.202,0.151,-1.07,-0.206,-0.52,-0.271,-0.582,-0.0939,-0.551,-0.228,0.515,0.577,0.38,-0.0472,0.279 (inactive)
COc1ccc([Si](C)(C)[C@H]2[C@H](CCn3cc(CCO)nn3)O[C@@]3(C(=O)N(Cc4ccc(N5CCOC5=O)cc4)c4ccccc43)[C@@H]2C)cc1,0.535,0.533 (inactive),-0.0126,-0.112,0.458,1.94,0.622,1.23,0.21,0.702,1.88,1.16,0.105,0.505,0.308,0.308,1.26,0.419,0.829,-0.648 (inactive)
